Measurements reported in PubChem BioAssay AID623868 (Vanderbilt High Throughput Screening Facility, 2012).
The campaign covered roughly 2,100 compounds. About 760 (36%) were called active. Only a sample is shown. Unmarked numbers belong to inactive results.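 Rule for the calls: active = thallium-flux fluorescence traces judged by eye to show enhanced or reduced glutamate response, manual score 1 or -1, so both directions (some results past the limit were not filed as active); inactive = the rest, including fluorescent or raised-baseline compounds.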

Assay: non-GIRK thallium flux modulation in mGlu8 cells, confirmation, counter-screen for GIRK activator project, cell-based, HEK-293 rmGlu8, no GIRK (AID 623868);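 note: extra codes mark interference with 3 for fluorescent and 4 for baseline rise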
Details: thallium flux fluorescence, at 10 µM, actives lie on both sides, codes: 1 enhancer, -1 blocker, 0 none, thallium stimulus containing EC20 glutamate

| Compound | manual score |
| --- | --- |
| CC(=O)c1cccc(NC(=O)CCOc2ccccc2)c1 | 0 |
| C=CCOn1c(=O)c(-c2cccs2)[n+]([O-])c2ccccc21 | 3 |
| CC1(C)CC(=O)c2c(noc2-c2ccccc2)C1 | 0 |
| CC1(C)Cc2nc(NCCN3CCOCC3)c(C#N)cc2CO1 | 0 |
| Cc1ccc(NC(=O)CSC(N)=O)cc1Cl | 0 |
| COc1ccc(/C=C/C(=O)N2CCN(S(=O)(=O)/C=C/c3ccccc3)CC2)cc1OC | 0 |
| Cn1c(C(=O)OC(C(=O)NC2CCCCC2)c2ccncc2)cc2sccc21 (stereo not given) | 0 |
| CN1CCN(C(=S)NC(=O)/C=C/c2cccc3ccccc23)CC1 | 0 |
| Cc1ccc(C(=O)NC(=S)Nc2ccccc2C(F)(F)F)cc1C | 1 (active) |
| CC1=CC(=O)OC1Cc1ccncc1 (stereo not given) | 0 |
| CCN(CC)c1cnn(C/C(=N\OC)c2ccc(Cl)cc2)c(=O)c1Br | -1 (active) |
| c1cc2c(cc1C1=Nn3c(nnc3C3CCCCC3)SC1)OCO2 | -1 (active) |
| Cc1ccc(CNC(=O)Cc2csc(Nc3nc(=S)[nH]c4ccccc34)n2)cc1 | 1 (active) |
| COc1ccc(OC)c(Nc2cc(-c3ccccc3)nc(N)n2)c1 | 0 |
| O=C(CN1C(=O)c2ccccc2C1=O)Nc1sc2c(c1C(=O)NCC1CCCO1)CCC2 (stereo not given) | 0 |
| O=C1NC(=S)SC1=C1CCCCCC1 | 1 (active) |
| COc1cc(NC(=O)Cn2nnc(-c3ccccc3N)n2)cc(OC)c1 | 0 |
| CCC(C)n1c(=S)[nH]c2c(sc3ccc([N+](=O)[O-])cc32)c1=O (stereo not given) | 1 (active) |
| O=C(CSc1nc2ccccc2[nH]1)NC1CCCc2ccccc21 (stereo not given) | 0 |
| CCn1c(=O)c(C(=O)NCCCO)c(O)c2ccccc21 | 0 |
| CCN(CC)c1ccc(C(=O)NC(=S)N2CCN(Cc3ccc4c(c3)OCO4)CC2)cc1 | 1 (active) |
| CCN(CC)c1nc(C)nc2c1cnn2CCc1ccccc1 | 0 |
| CCCOC(=O)c1ccc(-c2c(C)noc2-c2ccc(OC)cc2O)o1 | -1 (active) |
| CCN(CC)c1ccc2c(c1)OC(N)=C(C#N)C2c1cccnc1 (stereo not given) | 3 |

| Compound | manual score |
| --- | --- |
| CC(C)CC(=O)Nc1ccccc1-c1nnn(CC(=O)N2CCc3ccccc3C2)n1 | 0 |
| Cc1cc(C)nc(Sc2ncnc3sc4c(c23)CCC4)n1 | 1 (active) |
| Cc1oc(-c2cccc(Cl)c2)nc1CN1CCC(C(=O)NCc2ccco2)CC1 | 0 |
| CC(=O)C1=C(C)NC(SCc2ccc(C#N)cc2)=C(C#N)C1c1ccco1 (stereo not given) | 0 |
| Cc1[nH]n(-c2ccc(Cl)cc2)c(=O)c1/C=N/c1nnc(-c2ccccc2)s1 | 1 (active) |
| c1ccc(-c2nnc3n2NC(c2ccc4c(c2)OCO4)S3)cc1 (stereo not given) | 1 (active) |
| C/C(=N\NC(=S)Nc1cccc(C)c1)c1cccc(N)c1 | 1 (active) |
| O=C1c2ccccc2C(Nc2ccc3c(c2)OCCO3)N1Cc1ccccc1 (stereo not given) | 0 |
| CCCn1c(=O)c2ccccc2n2c(SCCOc3ccccc3F)nnc12 | -0.5 |
| CCn1c(=S)[nH]c2cc(C(=O)OC)ccc2c1=O | 1 (active) |
| COC(=O)CSC1=NS(=O)(=O)c2ccccc21 | 0 |
| O=C(c1cc2nc(-c3ccccc3)cc(-c3ccccc3)n2n1)N1CCN(C(=O)c2ccco2)CC1 | -0.5 |
| Cc1nnc(NC(=O)c2ccco2)s1 | 0 |
| O=C1Nc2ccccc2C12OCC1(CO2)COC2(OC1)C(=O)Nc1ccccc12 (stereo not given) | 0 |
| O=C(COC(=O)C1CC2C=CC1C2)Nc1ccc2c(c1)OC(F)(F)O2 (stereo not given) | 0 |
| COc1ccc(-n2nnnc2SCC(=O)N2CCOCC2)cc1 | 0 |
| CN=c1scc(-c2cccs2)n1/N=C/c1ccc(O)c(O)c1O | 0 |
| O=C(Nc1nnc(-c2cccs2)o1)c1cccc(F)c1 | 1 (active) |
| Nc1sccc1C(=O)c1ccccc1 | 0 |
| O=C1CC(C(=O)Nc2ccc(Br)cc2)C2(CCCC2)O1 (stereo not given) | 0 |
| Cc1c(C2Nc3ccccc3NC3=C2C(=O)CC(C)(C)C3)cnn1C (stereo not given) | 0 |
| Cc1ccc(C)c(NC(=S)NNC(=O)c2csc(C(C)C)c2)c1 | 1 (active) |
| COC(=O)c1cc2sccc2n1CC(=O)N1CCCc2ccccc21 | 0 |
| CCC/C(=N/NC(=O)c1cccc(Cl)c1)c1ccccc1 | 1 (active) |

| Compound | manual score |
| --- | --- |
| C/C(=N\NC(=O)COc1ccc(C)cc1C(C)C)c1ccc(-n2ccnc2)cc1 | 0 |
| COc1cc(OC)cc(-c2nnc(Nc3nc4c(F)cccc4s3)o2)c1 | 1 (active) |
| N#Cc1c(N)nc(SCc2ccccc2)c(C#N)c1-c1ccco1 | 0 |
| Cc1ccc(NC(=O)c2ccc(COc3ccc4c(c3)CCC4)cc2)c(C)c1 | 0 |
| COc1ccc(-n2c(=O)[nH]cc(C(=O)Nc3ccc(NC(C)=O)cc3)c2=O)cc1 | 0 |
| Cc1cccc(OCC(O)CN2C(C)(C)CC(O)CC2(C)C)c1 (stereo not given) | 0 |
| Clc1ccc(/C=N/Nc2nc(Cl)nc3ccccc23)cc1 | 0 |
| COc1cccc(N2CCN(c3c4c(nc5ncnn35)CCC4)CC2)c1 | 0 |
| Cc1ccc(OCC(=O)N/N=C/c2cccn2C)cc1 | 0 |
| O=C(Cc1ccccc1)N/N=C/c1cccn1-c1ccc([N+](=O)[O-])cc1 | 0 |
| CC(C)CCNC(=O)C(C)N(C(=O)Cn1nnc(-c2ccc(F)cc2)n1)C1CCCC1 (stereo not given) | 0 |
| O=C(Nc1nnc(-c2ccc(Cl)cc2)o1)c1nc2ccccc2s1 | 1 (active) |
| CC(C)(C)C1CCc2c(C(=O)N/N=C/c3cccs3)csc2C1 (stereo not given) | 0 |
| CCOC(=O)c1cnn2c1[nH]c(=O)c1ccccc12 | 1 (active) |
| CCc1nc(SCC(=O)N2CC(=O)Nc3ccccc32)c2c(C)c(C)sc2n1 | 1 (active) |
| CCCCCC/C(C)=C1/SC(=S)NC1=O | 1 (active) |
| O=C(COc1ccccc1F)NC1CCN(Cc2ccccc2)CC1 | 0 |
| COc1cc(NC(=O)CS(=O)(=O)c2ccc(C)cc2)cc(OC)c1OC | 0 |
| Cc1ccc(OCC(=O)NC(=S)Nc2cccc(C)n2)cc1 | 1 (active) |
| CSc1cccc(NC(=O)CN(c2ccc(C)cc2C)S(C)(=O)=O)c1 | 0 |
| COC(=O)[C@H](Cc1ccccc1)NC(=O)NCCC1=CCCCC1 | 0 |
| COc1ccc(C(=O)NC(=S)NNC(=O)CCc2ccccc2)cc1 | 1 (active) |
